# USP1 inh: blocks the human USP1/UAF1 deubiquitinase complex | O94782 | recombinant USP1/UAF1, Ub-Rhodamine cleavage fluorescence | Potency, µM (top dose mostly 57.1 µM), without a hit: at the top dose activity change, negative = inhibition, most hits filed as inhibitors | hit rate 0.23% among 390,000; further: potency means the concentration at half of the fitted maximal effect; nearly all actives have a fitted effect of over 60% in size
#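 USP1/UAF1 complex at 1 nM was preincubated with compound for 15 min at room temperature, then Ub-Rho substrate (150nM final) was added. Fluorescence (480/540 nm) was read kinetically, 6 reads every 60 seconds.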
# USP2a block: blocks human ubiquitin-specific protease USP2a; O75604; USP2 core, Ub-CHOP2 coupled fluorogenic reporter, 485/531; Potency, µM (series often up to 38.3 µM), for the others: at the top dose activity change, negative = inhibition, usual class: inhibitors; hit rate 0.01% among 330,000;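 further: potency means the concentration at half of the fitted maximal effect; plate controls were DMSO wells for no effect and full inhibition by NEM control for full effect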
#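 Cell-free coupled assay: 10nM USP2 core preincubated 30min RT with compound in Tris-HCl pH 8.0/CaCl2/CHAPS buffer, then 25nM Ub-CHOP2 and 25nM reporter substrate; fluorescence (Ex 485/Em 531) read after 60min RT, normalized to NEM inhibition, concentration-response curves fitted.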
# WRN helicase inh: blocks human WRN helicase; WRN helicase unwinding, fluorescent forked duplex, kinetic; Potency, µM (series often up to 114 µM), for the others: top-dose activity change, negative = inhibition, actives largely listed as inhibitors; hit rate 0.46% among 360,000; Q14191; further: potency means the concentration at half of the fitted maximal effect; nearly all actives have a fitted effect of over 55% in size
#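 Kinetic fluorescence helicase assay: unwinding of a quenched forked DNA duplex (100 nM final) with 2 mM ATP final raises red fluorescence (525/598 nm). Compounds sat 15 min at room temperature with 20 nM WRN beforehand.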
# PLK1 PBD inh: inhibitors of human PLK1 polo-box domain binding. P53350. Plk1 PBD binding of FITC phosphopeptide, fluorescence polarization. Potency, µM, inactives show max response, negative = inhibition, actives largely listed as inhibitors. hit rate 2.8% among 360,000; further: potency means the concentration at half of the fitted maximal effect; series mostly up to about 57 µM; nearly all actives have a fitted effect of over 65% in size
# PI5P4K alpha inh: blocks human PI5P4K alpha kinase activity | P48426 | PI5P4Kalpha enzyme, ADP-Glo luminescence, 60 min; active compounds read low | max response, % | hit rate 1.2% among 330,000 | AID 652105; active means max response of -50% or lower; inconclusive means between -30% and -50%; inactive means -30% or higher; further: value at the top dose of about 77 µM
#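 Enzyme plus substrate dispensed, test compounds pinned in, then ATP (5 microM final) added. After 60 min at RT, ADP-Glo reagent 1 for 45 min and reagent 2 for 30 min preceded luminescence imaging.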
# ADP-Glo counter: interferes with ADP-Glo detection without enzyme present; shares compounds with PI5P4K alpha inh; Potency, µM (top dose mostly 76.9 µM), for inactives: at the highest dose activity change, negative = inhibition, actives largely listed as inhibitors; ADP-Glo detection counter-screen, luciferase luminescence, no enzyme; 1,100 tested, under 10 active
# * hit, by the source's call; ? = inconclusive; . = not tested or not shown; [ ] = another dose, or the depositor's remark. The list is not random: actives were taken first. Their share in the collection is about 3.3%. Unless noted, the call rests on the fitted dose curve; in most records, active means well fitted curve in the direction sought with a large enough effect; inconclusive means small, poorly fitted or top-dose-only effect, or another doubt; inactive means no such curve, though single readings can be large; an effect the other way counts as inactive or inconclusive. Unless noted, on the % scale 0 is the no-effect control and ±100 the full control effect.
SMILES,USP1 inh,USP2a block,WRN helicase inh,PLK1 PBD inh,PI5P4K alpha inh,ADP-Glo counter
Cn1cccc1C(=O)OCc1nc2ccccc2c(=O)[nH]1,-15%,-6%,-10%[11.6 µM],-9%,-53*,-11%
Cc1cc(Cl)c2oc(C(=O)N3CCN(c4cccc(C)n4)CC3)c(C)c2c1,-23%,0%,-31%,-28%,-8,.
CC(C)=C1C(=O)NN(c2ccc(C)c(Cl)c2)C1=O,1%,2%,-30%,-13%,?,.
CCc1nc2oc3ccccc3c(=O)c2c(=O)n1-c1ccc(C)cc1,-25%,-1%,-32%,-27%,-54*,3%
Cc1ccc(-c2nc3c(c(=O)[nH]c(=O)n3Cc3ccccc3)n2C)o1,-20%,0%,-13%[11.6 µM],-10%,-68*,-9%
COc1cc(OC)cc(-c2nnc(NC(=O)CCS(=O)(=O)c3ccc(C)cc3)o2)c1,-9%,-1%,-4%,-15%,-50*,2%
CCc1nc2sc3ccccc3c(=O)c2c(=O)n1Cc1ccco1,-9%,6%,56µM*,?,-68*,-5%
O=C(CCNc1n[nH]c(=O)[nH]c1=O)N/N=C/c1ccc(Cl)cc1,-13%,2%,-9%,-1%,-20,.
CCOc1ccc(OCc2ccc(C(=O)N3CCOCC3)cc2)cc1,-22%,-2%,1%,-13%,-54*,-5%
Cn1c(=O)c2c(nc3n(-c4ccc(O)cc4)c(-c4ccc(Br)cc4)cn23)n(C)c1=O,-18%,.,.,.,.,.
CCS(=O)(=O)Nc1ccc(-c2nc3cccnc3s2)cc1,-8%,-2%,4%,5%,-59*,-9%
CSCCC(NS(=O)(=O)c1ccc2c(c1)oc(=O)n2C)C(=O)NCc1ccc(Cl)cc1 (stereo unspecified),2%,.,.,.,.,.
COc1ccc(NC(=O)Cn2cnc3ccc(S(=O)(=O)N4CCC(C)CC4)cc3c2=O)cc1Cl,-21%,.,.,.,.,.
CC1(C)CC(=O)C2=C(C1)NC(SCC(=O)Nc1ccccc1)=C(C#N)C21CCCCC1,-9%,3%,-8%[57.1 µM],-12%,-12,.
CCC(=O)Nc1cccc(Oc2nc(C)cc(C)c2C#N)c1,-20%,2%,9%,4%,-3,.
O=C(CSc1nccn1Cc1ccccc1)Nc1ccc2c(c1)OCO2,-18%,.,.,.,.,.
COc1ccccc1CNc1cc(-c2ccccc2)nc2nncn12,-28%,.,.,.,.,.
CCc1ccc(NC(=O)Cn2c(=O)n(CCC(=O)NCCc3ccc(Cl)cc3)c(=O)c3ccccc32)cc1,-21%,.,.,.,.,.
COc1ccc(S(=O)(=O)N2CCOCC2)cc1NC(=O)c1cccc(-n2cccc2)c1,?,-1%,?,-28%,-74*,0%
COc1cc(NC(=O)Cc2c(C(=O)O)c(C)cn2C)cc(OC)c1,-15%,.,.,.,.,.
N#Cc1c(/N=C/c2ccco2)sc2c1CCC2,-17%,1%,-6%,-11%,-10,.
Cc1nc(-c2cccc(C(F)(F)F)c2)sc1C(=O)O,-4%,4%,-26%[57.1 µM],-17%,-50*,2%
COc1ccccc1NC(=O)Cc1nnc(SCC(=O)Nc2ccccc2F)n1C,-17%,-1%,?,12µM*,-67*,-7%
CCN(CC)C(=O)CSc1nc2c(c(-c3cccnc3)c1C#N)CCCC2,-4%,4%,-4%,0%,0,.
Cc1ccc(Nc2nnc(SCC(=O)NCc3ccco3)s2)cc1,-3%,-12%,-16%,-9%,-52*,5%
N#Cc1nc(-c2cccc3ccccc23)oc1NCC#CCOC(=O)c1cccs1,.,-3%,.,.,.,.
COc1ccc2c(c1)c(=O)oc1c(C)c(OCc3cc(C(=O)O)oc3C)ccc12,-17%,-1%,50µM*,?,-68*,1%
